MCF10A rereplic: A quantitative high throughput screen for small molecules that induce DNA re-replication in MCF 10a normal breast cells; MCF 10A DNA re-replication, Hoechst nuclear intensity, 48 h; Potency, µM (top dose mostly 46.1 µM), for the others: at the top dose activity, positive = re-replication, most hits filed as activators; 350,000 tested, 2.9% active; AID 624296, 2012; further: % of control where 0% means no effect; nearly all actives have a fitted effect of over 50% in size
A-T KAP1 phos: qHTS Assay for Identifying a Potential Treatment of Ataxia-Telangiectasia; Potency, µM (top dose mostly 57.5 µM), for the others: top-dose activation, actives largely listed as activators; F2112 A-T fibroblasts, KAP-1 phosphorylation AlphaLISA; neocarzinostatin DNA damage 30 min before lysis; 320,000 tested, 0.19% active; further: % of control where 0% means no effect; nearly all actives have a fitted effect of over 45% in size
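ATM-like activity read as KAP-1 phosphorylation via AlphaLISA donor/acceptor antibody pairs after lysis and 6 hr at 25C. Cells were ATM-null patient fibroblasts (F2112, hTERT), dosed 60 min, then exposed to the DSB inducer NCS for 30 min.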
p53 reactivation: qHTS assay for re-activators of p53 using a Luc reporter; 320,000 tested, 0.063% active; Potency, µM (doses to about 92.2 µM), inactives show top-dose activity change, positive = activation, actives largely listed as activators; H1299 p53-A138V BP100-luciferase reporter, luminescence, 24 h; further: % of control where 0% means no effect; nearly all actives have a fitted effect of over 45% in size
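H1299 (p53-null), stable ts p53-A138V + BP100-Luc; 1000 cells/well, Opti-MEM/10% FBS; cpd 4 pt, 1:5; 24 h, 37 deg C, 5% CO2; detection reagent 10 min RT; luminescence.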
ELG1 genotoxic: qHTS screen for small molecules that induce genotoxicity in human embryonic kidney (HEK293T) cells expressing luciferase-tagged ELG1; AID 504466, 2011; HEK293T ELG1-luciferase reporter, luminescence, 16 h; 330,000 tested, 1.3% active; Potency, µM (highest dose often 46 µM), without a hit: top-dose activity change, positive = activation, hits mostly activators; further: % of control where 0% means no effect; nearly all actives have a fitted effect of over 60% in size
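Reporter readout depends on ELG1 protein level, which increases with genetic stress. After 16 hr compound exposure at 37 °C, luciferase activity was quantified using ONE-Glo.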
ELG1 repair inh: qHTS screen for small molecules that inhibit ELG1-dependent DNA repair in human embryonic kidney (HEK293T) cells expressing luciferase-tagged ELG1; 330,000 tested, 2.3% active; HEK293T ELG1-luciferase reporter, luminescence, 16 h; DNA damage induced by 5-fluorouridine; Potency, µM (highest dose often 46.1 µM), inactives show at the highest dose activity change, negative = inhibition, usual class: inhibitors; further: on the % scale 0 is the no-effect control and ±100 the full control effect; nearly all actives have a fitted effect of over 55% in size
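Cells (2,000 per well) received 5-fluorouridine plus test compound or DMSO and were incubated 16 hr at 37 °C, 5% CO2. Luciferase activity was read by luminescence 30 min after ONE-Glo addition; signal suppression marked inhibition of damage-induced ELG1 function.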
SW480 rereplic: A quantitative high throughput screen for small molecules that induce DNA re-replication in SW480 colon adenocarcinoma cells. SW480 DNA re-replication, Hoechst DNA content imaging, 48 h. Potency, µM (series often up to 46.1 µM), inactives show at the highest dose re-replication activation, hits mostly activators. 340,000 tested, 1.8% active. AID 624297, 2012; further: % of control where 0% means no effect; nearly all actives have a fitted effect of over 55% in size
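SW480 cells exposed to compounds for 48 hr at 37 C, 5% CO2, then Hoechst-stained 40 min. Nuclear DNA content imaged by fluorescence scanning (405 nm excitation, 500-530 nm emission); re-replication scored as increased high-intensity nuclei.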
ELG1-Luc inh: HTS assay for small molecules that inhibit ELG1-dependent DNA repair in human embryonic kidney (HEK293T) cells expressing luciferase-tagged ELG1: Hit Confirmation; HEK293T ELG1-luciferase levels, luminescence; cells co-treated with 5-fluorouridine; 670 tested, 68% active; Potency, µM (top dose mostly 46.1 µM), without a hit: at the top dose activity change, negative = inhibition, hits mostly inhibitors; shares compounds with ELG1 repair inh; further: on the % scale 0 is the no-effect control and ±100 the full control effect; nearly all actives have a fitted effect of over 55% in size
ELG1-Luc MMS: inhibits ELG1-dependent repair under MMS stimulation in HEK293T cells; shares compounds with ELG1 repair inh; HEK293T luciferase-tagged ELG1 level, MMS stimulated; Potency, µM (top dose mostly 46.1 µM), inactives show at the highest dose activity change, negative = inhibition, hits mostly inhibitors; 670 tested, 53% active; further: on the % scale 0 is the no-effect control and ±100 the full control effect; nearly all actives have a fitted effect of over 60% in size
ELG1 5-FU: qHTS screen for small molecules that inhibit ELG1-dependent DNA repair: Hit Confirmation with 5FU Viability. AID 624250, 2012. 670 tested, under 10 active. cell viability with 5-FU, ELG1-dependent repair. Potency, µM (doses to about 46.1 µM), for inactives: at the highest dose activity change, negative = viability loss, actives largely listed as cytotoxic. shares compounds with ELG1 repair inh;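 further: ELG1-luc HEK293T cells cotreated with 5-fluorouridine at 10 µM final; viability measured 16 h after compound addition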
ELG1 MMS cell: qHTS screen for small molecules that inhibit ELG1-dependent DNA repair: Hit Confirmation with MMS Viability. AID 624251, 2012. 670 tested, 33% active. shares compounds with ELG1 repair inh. Cell viability with MMS, ELG1-dependent DNA repair. Potency, µM (doses to about 46.1 µM), for the others: top-dose activity change, negative = viability loss, actives largely listed as cytotoxic;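 further: ELG1-luc HEK293T cells co-treated with 10 µM MMS; viability read 16 h after compound addition; on the % scale 0 is the no-effect control and ±100 the full control effect; nearly all actives have a fitted effect of over 60% in size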
ELG1 unstim viab: qHTS screen for small molecules that inhibit ELG1-dependent DNA repair: Hit Confirmation with Unstimulated Viability Assay | cell viability counter-screen, unstimulated, luminescence | Potency, µM (top dose mostly 45.9 µM), for the others: top-dose activity change, negative = loss of viability, most hits filed as cytotoxic | shares compounds with ELG1 repair inh | 900 tested, 8% active | AID 624252, 2012;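 further: compound exposure lasted 16 hours before reading; on the % scale 0 is the no-effect control and ±100 the full control effect; nearly all actives have a fitted effect of over 55% in size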
Active calls of the source: *; ? = inconclusive. Only some compounds are listed: those with a hit (about 7.1% of all), similar ones and a draw of the others. The call rests on the fitted dose curve; in most records, active means well fitted curve in the direction sought with a large enough effect; inconclusive means small, poorly fitted or top-dose-only effect, or another doubt; inactive means no such curve, though single readings can be large; an effect the other way counts as inactive or inconclusive. Potency means the concentration at half of the fitted maximal effect.

SMILES	MCF10A rereplic	A-T KAP1 phos	p53 reactivation	ELG1 genotoxic	ELG1 repair inh	SW480 rereplic	others
CCCCn1c(N)c(-c2nc3ccccc3o2)c2c([N+](=O)[O-])nn(C)c(=O)c21	-1%	-1%	7%	-1%	?	-11%	ELG1-Luc inh=?;ELG1-Luc MMS=9%;ELG1 5-FU=?;ELG1 MMS cell=12%;ELG1 unstim viab=0%
O=S1(=O)[C@H]2C[C@H](CO)O[C@@]2(CO)CN1Cc1ccc(-c2cccc(Cl)c2)cc1	?	11%	-8%	3%	2.3µM*	-4%	ELG1-Luc inh=2.5µM*;ELG1-Luc MMS=-6%;ELG1 5-FU=?;ELG1 MMS cell=?;ELG1 unstim viab=?
COc1cccc(NC(=O)[C@H](CC(C)C)NC(=O)N2CCn3c2nc2ccccc23)c1	8%	3%	7%	-2%	-16%	-15%
CCN(C[C@H]1N[C@@](CC)(C(=O)OC)[C@H]2C(=O)N(C)C(=O)[C@@H]12)S(=O)(=O)c1ccc(OC(F)(F)F)cc1	-7%	-1%	6%	0%	-7%	28%
CCNC(=S)N/N=C(\C)c1cc2ccccc2o1	-4%	0%	27%	-2%	?	-2%

Source: PubChem (National Center for Advancing Translational Sciences (NCATS))
